Records with an inconclusive call do not appear. Activity calls are given as the source filed them. Calls come from the whole dose curve; as a rule, active = well fitted inhibition curve with a large enough effect; inconclusive = small, poorly fitted or top-dose-only effect; inactive = no such curve, though single readings can be large or run the other way.
What follows are compounds tested against Retinaldehyde dehydrogenase 3 (Homo sapiens) (UniProt P47895) (assay: qHTS for Inhibitors of the Aldehyde Dehydrogenase Family (ALDH1A3) Validation screen (AID 2061312; note: nearly all actives have a fitted effect of over 45% in size)). Settings: ALDH1A3 enzyme inhibition qHTS validation, fluorescence; series mostly up to 84.7 µM; activity change, negative = inhibition: at the top concentration.
% is set by controls: 0 for no effect and ±100 for the full control effect.

Structure (SMILES) | activity change, negative = inhibition
O=C(O)C[C@H](O)C[C@H](O)/C=C/c1c(C2CC2)nc2ccccc2c1-c1ccc(F)cc1 | 90.1% (inactive)
NCC(=O)Nc1ccc(-n2nc(C(F)(F)F)cc2-c2ccc3c(ccc4ccccc43)c2)cc1 | 139% (inactive)
CCc1nc(-c2cccc(C)c2)c(-c2ccnc(NC(=O)c3ccccc3)c2)s1 | -18.4% (inactive)
COc1cc2c(NC3CCN(CC4CCCCC4)CC3)nc(N3CCCN(C(C)C)CC3)nc2cc1OCCCN1CCCCC1 | 30.1% (inactive)
CC(C)N(CCCNC(=O)Nc1ccc(C(C)(C)C)cc1)C[C@H]1O[C@@H](n2ccc3c(N)ncnc32)[C@H](O)[C@@H]1O | 109% (inactive)
Cc1cnc(Nc2cccc(CN3CCOCC3)c2)nc1Nc1cccc(S(=O)(=O)NC(C)(C)C)c1 | 92.4% (inactive)
C[C@@]1(c2cc(-c3cncnc3)c(F)cc2F)CCSC(N)=N1 | 223% [at 42.4 µM] (inactive)
CCN(CCO)CCCC(C)Nc1ccnc2cc(Cl)ccc12 (stereo not given) | 6.92% [at 9.14 µM] (inactive)
CC(C)N(CCCNC(=O)Nc1ccc(C(C)(C)C)cc1)C[C@H]1O[C@@H](n2cc(Br)c3c(N)ncnc32)[C@H](O)[C@@H]1O | 259% (inactive)
CCCCOc1nc(N)c2c(n1)N(Cc1cccc(CN3CCCC3)c1)CC(=O)N2 | 36.3% (inactive)
Nc1ncnc2c1c(-c1cccc(OCc3ccccc3)c1)cn2C1CC(CN2CCC2)C1 (stereo not given) | 326% (inactive)
Cc1nc(C(=O)NCC(=O)O)c(O)c2ccc(Oc3ccccc3)cc12 | 34.9% (inactive)
OCCn1cc(-c2cnc3nnn(Cc4ccc5ncccc5c4)c3n2)cn1 | 55.4% (inactive)
COc1cc(C)c(Sc2cnc(NC(=O)c3ccc(CNC(C)C(C)C)cc3)s2)cc1C(=O)N1CCN(C(C)=O)CC1 (stereo not given) | 153% (inactive)
Cc1nnc(C(C)C)n1C1CC2CCC(C1)N2CCC(NC(=O)C1CCC(F)(F)CC1)c1ccccc1 (stereo not given) | 86.5% (inactive)
Cc1nn(C)c(COc2ccc(N3CCN(S(=O)(=O)N(C)C)CC3)cc2)c1-c1cccc2c(CCCOc3cccc4ccccc34)c(C(=O)O)n(CCN3CCOCC3)c12 | 15% (inactive)
Cc1cc(C)cc(NC(=O)Cc2ccc(OC(C)(C)C(=O)O)cc2)c1 | 21.4% (inactive)
OC(c1ccc(-c2ccc(CN3CCN(Cc4ccncc4)CC3)cc2)c(F)c1)(C(F)(F)F)C(F)(F)F | 13% (inactive)
Cn1cncc1C(N)(c1ccc(Cl)cc1)c1ccc2c(c1)c(-c1cccc(Cl)c1)cc(=O)n2C (stereo not given) | 47.8% (inactive)
CN(C)N(C)C(=O)[C@@]1(Cc2ccccc2)CCCN(C(=O)[C@@H](Cc2c[nH]c3ccccc23)NC(=O)C(C)(C)N)C1 | 120% (inactive)

Structure (SMILES) | activity change, negative = inhibition
CC(C)(C)NC(=O)Nc1cccc(Nc2ncc(F)c(NC(C)(C)CO)n2)c1 | 15.5% (inactive)
C=C1[C@H](CO)[C@@H](O)C[C@@H]1n1cnc2c(=O)[nH]c(N)nc21 | -2.84% (inactive)
CNC(=O)c1ccc(N2C(=S)N(c3cnc(C#N)c(C(F)(F)F)c3)C(=O)C23CCC3)cc1F | 150% (inactive)
Cn1cc(-c2cnn3c(N)c(Br)c([C@@H]4CCCNC4)nc23)cn1 | 20.6% (inactive)
Cc1ccc2nc(NC(=O)CSc3nc4c(c(=O)n3-c3ccccc3)SCC4)sc2c1 | -7.81% (inactive)
CC1(C)Cc2c(-c3ccccc3)c(-c3ccc(Cl)cc3)c(CC(=O)O)n2C1 | -3.83% (inactive)
Cc1cc(Nc2ncnc3ccc(-c4ccc(CNCCS(C)(=O)=O)o4)cc23)ccc1Oc1ccn2ncnc2c1 | 279% (inactive)
CCOc1cc2c(c(F)c1OCC)C(=N)N(CC(=O)c1cc(N3CCOCC3)c(OC)c(C(C)(C)C)c1)C2 | 26.5% (inactive)
COc1cc2c(cc1OC)CN(CCc1ccc(NC(=O)c3cccc4c(=O)c5cccc(OC)c5[nH]c34)cc1)CC2 | 69.6% (inactive)
CC(C)C(=O)Nc1ncc(-c2cc(C(F)F)nn2-c2c(Cl)cccc2Cl)s1 | 29.1% (inactive)
O=C(O)Cn1nnc(-c2cc(N3CCC(Oc4cc(F)ccc4Br)CC3)no2)n1 | 80.5% (inactive)
O=C(NC[C@H](O)CN1CCc2ccccc2C1)c1cc(NC2COC2)ncn1 | 135% (inactive)
Cn1cc(-c2ccc3nnc(C(F)(F)c4ccc5ncccc5c4)n3n2)cn1 | -7.39% (inactive)
CCNCc1nc2c(N)nc3ccccc3c2n1CC(C)(C)O | 164% (inactive)
COc1cccc(Nc2c(C(N)=O)cnc3c(C)cc(S(=O)(=O)c4cccc(C(=O)N(C)C)c4)cc23)c1 | 16.8% (inactive)
C[C@H]1Oc2cc(cnc2N)-c2c(nn(C)c2C#N)CN(C)C(=O)c2ccc(F)cc21 | 35.4% (inactive)
C=Cc1cc(O)cc2nc(-c3ccc(O)c(F)c3)oc12 | -14.5% (inactive)
CC1(C)CCC(c2ccc(Cl)cc2)=C(CN2CCN(c3ccc(C(=O)NS(=O)(=O)c4ccc(N[C@H](CCN5CCOCC5)CSc5ccccc5)c(S(=O)(=O)C(F)(F)F)c4)cc3)CC2)C1 | 187% (inactive)
CC(=O)N1CCN(CCOc2ccc(C3CCN(C4=Nn5c(nnc5C(F)(F)F)CC4)CC3)cc2)CC1 | -16.9% (inactive)
CCN(c1cc(-c2ccc(CN3CCOCC3)cc2)cc(C(=O)NCc2c(C)cc(C)[nH]c2=O)c1C)C1CCOCC1 | -14.8% (inactive)
